# Experimental data reported in PubChem BioAssay (NCI).
# Compounds without any hit were thinned out: in the full panel of roughly 83,000, 20% have a hit.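 Activity criterion: percent growth below 10, measured after cells in 96-well plates were exposed to a single compound concentration for 48 hours.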 Values without a mark were called inactive. The source made the active and inactive calls.
# How the values were obtained:
# Experiment in all cases: NCI-60 one-dose screen, 48 h (100 = growth as untreated, 0 = no growth, -100 = all killed)
# Conditions in all cases: 10 µM
# SR leukemia = system: SR leukemia
# RPMI-8226 leukemia = system: RPMI-8226 leukemia
# OVCAR-8 ovarian = system: OVCAR-8 ovarian
# OVCAR-5 ovarian = system: OVCAR-5 ovarian
# OVCAR-4 ovarian = system: OVCAR-4 ovarian
# IGROV1 ovarian = system: IGROV1 ovarian
# OVCAR-3 ovarian = system: OVCAR-3 ovarian
# HS 578T breast = system: HS 578T breast
# NCI/ADR-RES ovarian = system: NCI/ADR-RES ovarian
# T-47D breast = system: T-47D breast
# MDA-MB-435 melanoma = system: MDA-MB-435 melanoma
# SW-620 colon = system: SW-620 colon
# MCF7 breast = system: MCF7 breast
# HCT-116 colon = system: HCT-116 colon
# HCC-2998 colon = system: HCC-2998 colon
# KM12 colon = system: KM12 colon
# BT-549 breast = system: BT-549 breast
# SK-OV-3 ovarian = system: SK-OV-3 ovarian
SMILES,growth (SR leukemia),growth (RPMI-8226 leukemia),growth (OVCAR-8 ovarian),growth (OVCAR-5 ovarian),growth (OVCAR-4 ovarian),growth (IGROV1 ovarian),growth (OVCAR-3 ovarian),growth (HS 578T breast),growth (NCI/ADR-RES ovarian),growth (T-47D breast),growth (MDA-MB-435 melanoma),growth (SW-620 colon),growth (MCF7 breast),growth (HCT-116 colon),growth (HCC-2998 colon),growth (KM12 colon),growth (BT-549 breast),growth (SK-OV-3 ovarian) [%]
N#CCc1csc(Cc2ccccc2)n1,98.6%,99%,106%,110%,121%,108%,106%,99.1%,97.3%,103%,111%,103%,90.1%,106%,104%,101%,–,–
Cc1cc(C(C#N)c2ccc(Cl)cc2)c(Cl)cc1NC(=O)c1cc(I)cc(I)c1O (stereo not given),27.6%,13.8%,53.4%,87.8%,82.6%,51.7%,32.6%,26%,21.1%,66.4%,55.7%,43.3%,43.2%,7.35% (active),17.4%,34%,36.8%,–
O[C@@H]1CO[C@H]2[C@@H]1OC[C@@H]2O,112%,112%,102%,92.6%,121%,–,120%,–,104%,121%,–,–,99.6%,104%,101%,–,112%,115
O=C1c2ccccc2C(=O)c2c1ccc(C(Br)Br)c2[N+](=O)[O-],-32% (active),-7.34% (active),43.1%,49.7%,-23.9% (active),-55% (active),-84% (active),103%,50.3%,-36.2% (active),81.5%,-23.6% (active),-40% (active),-63.9% (active),82%,49.9%,–,–
COc1cccc(C2C(C#N)=C(N)Oc3cc(N)ccc32)c1 (stereo not given),14.4%,19.6%,30.7%,40.6%,43.8%,32.4%,-26.5% (active),22.1%,-7.69% (active),10.4%,-30.5% (active),18.7%,12.1%,23.2%,39.1%,24.6%,47.3%,–
CC(=O)Nc1ccc(S(=O)(=O)N/N=C(\C)c2ccc(C)cc2C)cc1,113%,104%,98.5%,98.4%,102%,–,111%,134%,112%,106%,–,101%,88.2%,102%,101%,110%,111%,98.5
CC[N+](CC)=c1ccc2nc3c(cc(NCc4ccccc4)c4ccccc43)oc-2c1,-9.48% (active),-21.1% (active),-27.2% (active),-91.4% (active),-93.1% (active),-94.5% (active),-54.9% (active),-20.4% (active),-7.86% (active),-55.9% (active),-98.9% (active),-82.5% (active),-82.2% (active),-35.6% (active),-94.8% (active),-88.6% (active),39.4%,–
CCN(CC)CCCC(C)Nc1c2ccc(Cl)cc2nc2ccc(OC)cc12 (stereo not given),0.997% (active),-6.19% (active),16.6%,–,-7.7% (active),–,31%,57.4%,31.9%,14%,-18.9% (active),-19.1% (active),-11.6% (active),12.3%,15.3%,22.1%,56.2%,39.3
Nc1cc(Br)c(-c2nn3c(CCC(=O)c4nc5ccccc5[nH]4)nnc3s2)c(Br)c1,88.1%,85.1%,96.5%,122%,–,101%,105%,90%,97.3%,88%,90.5%,112%,87.5%,77.9%,104%,96.4%,105%,113
CC(C)(C)OC(=O)N1CCc2c(sc3ncnc(N/N=C/c4cccc(Br)c4)c23)C1,29.4%,–,46.6%,70.5%,54.9%,43.9%,61.5%,71.2%,42.1%,20.2%,34.3%,41.1%,5.3% (active),29.6%,42.6%,62.3%,79.4%,62.2
O=C(Nc1ccccc1)Nc1ncnc2c1ncn2-c1ccccc1,70.8%,–,55.3%,83.2%,-3.77% (active),78.5%,73.7%,50.1%,66.1%,51.3%,84.8%,94%,78.9%,29.2%,92.6%,–,89.4%,44.3
CC(=O)OC1CC2C(C)(C)CCC[C@]2(C)C2=C1C(O)=C(C(C)C)C(=O)C2=O (stereo not given in full),2.66% (active),4.43% (active),13.4%,-39.3% (active),–,–,-54% (active),28.9%,3.62% (active),0.0935% (active),-37.9% (active),-51% (active),–,-8.31% (active),-76.1% (active),-77.7% (active),-21.9% (active),19.3
CN1CCN(CCCn2c(=O)c3sc4ncccc4c3n3nnc(-c4ccccc4)c23)CC1,-38% (active),-2.66% (active),16.9%,59.3%,-29% (active),–,-47.4% (active),-12.2% (active),33.1%,-75.4% (active),-75.8% (active),-65.5% (active),5.32% (active),-59.2% (active),-5.79% (active),16.4%,50.1%,–
COc1ccc(C2=Cn3c(CCC(=O)c4nc5ccccc5[nH]4)nnc3SC2)cc1,18.9%,61.7%,120%,116%,–,91.6%,113%,92.8%,105%,81%,90.3%,129%,84.6%,71.4%,–,98.6%,104%,120
CC(C)c1ccc(C(C)C(=O)N(CC2=C(C(C)c3ccccn3)c3ccccc3C2)C(C)C)cc1 (stereo not given),24.2%,14.6%,46.6%,64.7%,30.2%,–,29.7%,47.4%,24.2%,13.3%,44.1%,31.3%,19.9%,11.1%,37.3%,37.5%,69.6%,–
COc1cc(C2CC(c3ccc4c(c3)OCO4)=NN2c2ccccc2)cc(OC)c1OC (stereo not given),71.9%,75.7%,99.3%,–,–,–,89.8%,93.6%,77.7%,–,30.7%,89.4%,87.4%,93.5%,83.2%,60.9%,71.9%,107
CC(C)C1=C(O)C2=C(C(=O)C1=O)[C@@]1(C)CCCC(C)(C)[C@@H]1CC2,48%,55.2%,70%,108%,–,–,61%,85%,39.7%,67.7%,75.4%,55.4%,66.4%,58%,–,52%,106%,95.5
Cc1ccc(C(C)C)c(O)c1NC(=O)OC(C)C,115%,102%,95.7%,–,–,–,104%,95.8%,98.3%,–,106%,103%,92.7%,91.9%,89.5%,100%,96.1%,106
OC(CCN1CCCC1)(c1ccccc1)C1CCCCC1 (stereo not given),123%,114%,104%,–,104%,–,105%,103%,105%,102%,101%,105%,101%,104%,105%,101%,106%,120
